Results from PubChem BioAssay (NCATS).
Records with an inconclusive call do not appear. Active and inactive are the calls of the source. Unless noted, calls follow the shape of the dose curve; as a rule, active = well fitted curve in the direction sought with a large enough effect; inconclusive = small, poorly fitted or top-dose-only effect, or another doubt; inactive = no such curve, though single readings can be large; an effect the other way counts as inactive or inconclusive.

Key:
[1] = target: Lysosomal acid glucosylceramidase (Homo sapiens) (UniProt P04062); assay: Glucocerebrosidase-p2 (AID 348; in the data active = potency below about 10 µM; also: potency is read from the fitted curve at half-maximal effect); conditions: purified GBA, blue fluorogenic substrate, 40 min
Sequence of Lysosomal acid glucosylceramidase (Homo sapiens) (P04062 whole entry, looked up): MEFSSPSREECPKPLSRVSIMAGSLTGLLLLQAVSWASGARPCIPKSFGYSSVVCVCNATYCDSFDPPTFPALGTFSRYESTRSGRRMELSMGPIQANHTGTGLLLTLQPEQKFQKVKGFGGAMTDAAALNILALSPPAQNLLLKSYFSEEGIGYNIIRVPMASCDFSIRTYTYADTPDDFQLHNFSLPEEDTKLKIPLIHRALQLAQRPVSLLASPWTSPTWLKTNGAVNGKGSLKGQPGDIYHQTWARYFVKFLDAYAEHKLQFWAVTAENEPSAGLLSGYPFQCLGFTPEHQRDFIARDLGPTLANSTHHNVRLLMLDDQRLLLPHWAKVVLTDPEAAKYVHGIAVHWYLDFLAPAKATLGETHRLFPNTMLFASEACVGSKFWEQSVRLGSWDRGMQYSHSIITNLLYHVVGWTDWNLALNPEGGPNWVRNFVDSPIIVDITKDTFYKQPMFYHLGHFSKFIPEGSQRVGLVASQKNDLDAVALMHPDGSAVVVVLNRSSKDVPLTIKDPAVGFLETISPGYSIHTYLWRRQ
Summary of the method: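 Compounds titrated from 0.6 nM upwards against 0.2 nM enzyme in pH 5.9 citric acid/KH2PO4, taurocholate, tween-20; blue fluorogenic substrate 80 uM, 40 min room temperature, stopped and read Ex 365/Em 440 for AC50.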

[2] = AP1 Signaling Pathway (AID 357; active = well fitted curve in either direction with a large enough effect, not every such curve was filed as active;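 also: ME-180 reporter cells stimulated with EGF at its EC50 level; % is scaled to controls: 0 for no effect and ±100 for the full control effect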); conditions: ME-180 AP-1-bla reporter, EGF-induced, beta-lactamase ratio, 5 h; at 7.69 µM (top of the series) unless noted
Summary of the method: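 A ratiometric CCF4 readout (405 nm excitation; 460 and 530 nm emission) quantified AP-1-driven beta-lactamase in ME-180 cells after 5 h with compound and EC50 EGF; AC50 values were derived for activators and inhibitors.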

[3] = target: Cytochrome P450 1A2 (Homo sapiens) (UniProt P05177); assay: p450-cyp1a2 (AID 410; calls by dose curve; also: potency is read from the fitted curve at half-maximal effect); conditions: recombinant CYP1A2, luciferin-ME demethylation, luminescence; series mostly up to 57 µM
Sequence of Cytochrome P450 1A2 (Homo sapiens) (P05177 whole entry, looked up): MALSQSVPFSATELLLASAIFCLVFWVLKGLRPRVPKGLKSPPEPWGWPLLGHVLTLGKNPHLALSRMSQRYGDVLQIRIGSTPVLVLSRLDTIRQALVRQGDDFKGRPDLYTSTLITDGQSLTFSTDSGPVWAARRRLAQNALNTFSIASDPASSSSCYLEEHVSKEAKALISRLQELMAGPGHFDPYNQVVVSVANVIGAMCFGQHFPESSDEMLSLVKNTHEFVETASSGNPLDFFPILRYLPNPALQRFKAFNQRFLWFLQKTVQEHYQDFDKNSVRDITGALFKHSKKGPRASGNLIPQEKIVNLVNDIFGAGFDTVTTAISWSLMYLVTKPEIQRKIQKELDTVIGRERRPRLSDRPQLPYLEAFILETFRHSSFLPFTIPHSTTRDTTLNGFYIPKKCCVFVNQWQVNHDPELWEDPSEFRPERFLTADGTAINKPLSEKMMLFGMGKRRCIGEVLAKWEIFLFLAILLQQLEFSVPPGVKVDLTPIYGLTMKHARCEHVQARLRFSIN
Summary of the method: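 20nM CYP1A2 with 100uM Luciferin-ME (at Km) in 100mM KPO4; compound preincubated 10 min, NADPH regeneration added, 60 min at room temperature. Luciferin quantified by luminescence after detection reagent; normalized to 57 uM furafylline.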

[4] = NFAT Signaling Pathway (AID 444; active = well fitted curve in either direction with a large enough effect, not every such curve was filed as active;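 also: carbachol stimulus at about its EC50 of 1 µM final; % is scaled to controls: 0 for no effect and ±100 for the full control effect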); conditions: Jurkat NFAT-bla M1, carbachol, beta-lactamase ratio, 5 h; at 7.69 µM (top of the series) unless noted
Summary of the method: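 Jurkat cells with NFAT-driven β-lactamase reporter and co-expressed M1 receptor, stimulated with carbachol (final 1 uM, ~EC50), compound titration, 5 h at 37 °C. CCF4 loaded 1 h at RT; 460/530 nm ratio gave %activity and AC50.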

[5] = Stat Signaling Pathway (AID 446; active = well fitted curve in either direction with a large enough effect, not every such curve was filed as active;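 also: ME-180 cervical cancer cells given 40 pM IL-6 alongside compound; SIE-controlled beta-lactamase reporter measured as 460/530 nm FRET emission ratio; % is scaled to controls: 0 for no effect and ±100 for the full control effect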); conditions: ME-180 SIE beta-lactamase reporter, IL-6 stimulated, 5 h; at 7.69 µM (top of the series) unless noted
Summary of the method: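 Screening format detects activators and inhibitors alike: ME-180 SIE-bla cells stimulated at 40 pM IL-6 for 5 hrs with compound, then dual-emission beta-lactamase read at 405 nm excitation.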

[6] = target: Glucocorticoid receptor (Homo sapiens) (UniProt P04150); assay: GR-GFP Redistribution (AID 450;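 active = compounds whose dose series gives a full or clear partial fitted curve of increased nuclear translocation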; also: potency is read from the fitted curve at half-maximal effect); conditions: U2OS GR-GFP nuclear translocation, laser cytometry, 2 h
Sequence of Glucocorticoid receptor (Homo sapiens) (P04150 whole entry, looked up, the tested form may be a part): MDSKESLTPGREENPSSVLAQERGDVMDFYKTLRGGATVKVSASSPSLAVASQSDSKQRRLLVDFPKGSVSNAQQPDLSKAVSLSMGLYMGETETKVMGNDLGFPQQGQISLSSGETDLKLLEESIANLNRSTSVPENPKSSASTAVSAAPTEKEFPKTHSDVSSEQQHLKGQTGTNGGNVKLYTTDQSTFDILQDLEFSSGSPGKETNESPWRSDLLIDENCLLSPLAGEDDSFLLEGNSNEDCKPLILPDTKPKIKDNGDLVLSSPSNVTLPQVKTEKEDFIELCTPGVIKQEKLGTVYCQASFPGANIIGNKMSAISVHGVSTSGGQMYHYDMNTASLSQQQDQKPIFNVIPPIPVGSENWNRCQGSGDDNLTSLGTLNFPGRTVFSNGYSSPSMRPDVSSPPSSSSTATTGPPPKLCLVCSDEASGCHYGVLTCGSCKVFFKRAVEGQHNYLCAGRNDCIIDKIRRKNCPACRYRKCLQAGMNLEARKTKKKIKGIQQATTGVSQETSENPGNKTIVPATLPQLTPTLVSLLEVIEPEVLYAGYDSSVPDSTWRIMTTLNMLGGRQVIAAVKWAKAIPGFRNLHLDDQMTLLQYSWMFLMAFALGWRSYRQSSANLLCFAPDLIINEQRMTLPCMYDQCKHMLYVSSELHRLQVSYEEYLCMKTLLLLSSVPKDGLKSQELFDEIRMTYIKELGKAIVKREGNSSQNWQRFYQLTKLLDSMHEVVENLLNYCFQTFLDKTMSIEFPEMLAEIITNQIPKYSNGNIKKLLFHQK

[7] = target: Glucocorticoid receptor (Homo sapiens) (UniProt P04150); assay: GR-EFC Redistribution (AID 451; calls by dose curve; also: potency is read from the fitted curve at half-maximal effect); conditions: CHO-K1 GR-EFC translocation, beta-gal luminescence, 2 h
Summary of the method: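 CHO-K1 cells expressing nuclear EA and GR-ED fragments of b-gal; compounds titrated up to 46 uM final, 2 h at 37 C. GR nuclear translocation read as complemented b-gal luminescence after 1 h RT detection.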

[8] = target: Mitogen-activated protein kinase 10 (Mus musculus) (UniProt Q61831); assay: JNK3 AlphaScreen Assay (AID 530; active = well fitted curve in either direction with a large enough effect, not every such curve was filed as active;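 also: kinase came from lysate of stimulated human HepG2 cells; signal reports phosphorylation of biotinylated GST-cJun 1-79 at Ser73 with 10 µM ATP; % is scaled to controls: 0 for no effect and ±100 for the full control effect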); conditions: JNK3 lysate, c-Jun phosphorylation; series mostly up to 57.1 µM
Summary of the method: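 Pre-activated (IL-1β/TNFα) JNK3 in HepG2 lysates phosphorylates biotin-GST-cJun(1-79), 10 uM ATP; anti-phospho-cJun(Ser73) AlphaScreen read at room temperature, pH 7.6 Tris buffer. Compounds pre-incubated 15 min as titrations.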

[9] = target: Cytochrome P450 3A4 (Homo sapiens) (UniProt P08684); assay: qHTS Assay for Inhibitors and Substrates of Cytochrome P450 3A4 (AID 884); conditions: recombinant CYP3A4, Luciferin-PPXE luminescence; series mostly up to 57.1 µM; also: nearly all actives have a fitted effect of over 50% in size; also: potency is read from the fitted curve at half-maximal effect
Sequence of Cytochrome P450 3A4 (Homo sapiens) (P08684 whole entry, looked up): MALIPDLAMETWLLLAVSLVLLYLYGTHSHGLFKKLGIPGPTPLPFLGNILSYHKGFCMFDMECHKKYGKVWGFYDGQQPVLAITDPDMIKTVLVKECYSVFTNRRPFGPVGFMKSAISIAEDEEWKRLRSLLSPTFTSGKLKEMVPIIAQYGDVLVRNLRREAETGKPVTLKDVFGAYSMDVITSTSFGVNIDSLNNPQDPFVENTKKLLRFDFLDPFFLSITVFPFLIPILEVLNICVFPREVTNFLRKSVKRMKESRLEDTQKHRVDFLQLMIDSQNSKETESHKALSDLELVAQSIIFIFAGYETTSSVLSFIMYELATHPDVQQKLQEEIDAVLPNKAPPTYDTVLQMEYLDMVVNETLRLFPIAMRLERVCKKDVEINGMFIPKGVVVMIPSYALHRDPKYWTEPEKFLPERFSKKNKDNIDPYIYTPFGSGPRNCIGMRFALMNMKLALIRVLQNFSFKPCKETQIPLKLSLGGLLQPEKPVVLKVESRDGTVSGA
Summary of the method: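 20 nM human CYP3A4 with 25 uM Luciferin-PPXE (at KM) in 200 mM KPO4, preincubated 10 min with compound; NADPH regeneration started a 60 min RT reaction. Luciferin detected by luminescence, normalized to 57 uM ketoconazole as full inhibition.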

[10] = target: Cytochrome P450 2C19 (Homo sapiens) (UniProt P33261); assay: qHTS Assay for Inhibitors and Substrates of Cytochrome P450 2C19 (AID 899); conditions: recombinant CYP2C19, luciferin-H EGE luminescence; series mostly up to 57.1 µM; also: potency is read from the fitted curve at half-maximal effect; nearly all actives have a fitted effect of over 60% in size
Sequence of Cytochrome P450 2C19 (Homo sapiens) (P33261 whole entry, looked up): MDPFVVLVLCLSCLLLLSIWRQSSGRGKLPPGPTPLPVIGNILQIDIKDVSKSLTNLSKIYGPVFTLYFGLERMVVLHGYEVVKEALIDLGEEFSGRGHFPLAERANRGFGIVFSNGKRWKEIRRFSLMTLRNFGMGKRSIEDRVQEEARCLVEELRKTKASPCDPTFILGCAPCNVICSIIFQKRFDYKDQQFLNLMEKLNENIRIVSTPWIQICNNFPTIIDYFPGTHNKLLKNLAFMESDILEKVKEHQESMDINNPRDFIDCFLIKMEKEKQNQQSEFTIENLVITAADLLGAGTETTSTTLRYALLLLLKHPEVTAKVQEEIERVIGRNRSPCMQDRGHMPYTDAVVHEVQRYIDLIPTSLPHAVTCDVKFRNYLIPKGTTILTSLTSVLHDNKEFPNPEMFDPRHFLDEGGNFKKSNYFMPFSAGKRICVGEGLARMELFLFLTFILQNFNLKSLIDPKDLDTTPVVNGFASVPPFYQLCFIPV
Summary of the method: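 Signal comes from luciferase acting on luciferin released by CYP2C19-mediated hydroxylation of Luciferin-H EGE, 10uM (KM). Assay mix: 5nM enzyme, 50mM KPO4; 60 min at 37C with NADPH regeneration. Data normalized against 57uM ketoconazole.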

[11] = target: Dual specificity protein kinase CLK4 (Homo sapiens) (UniProt Q9HAZ1); assay: qHTS Assay for Inhibitors of CDC-like Kinase 4 (Kinase-Glo Assay) (AID 1770); conditions: recombinant Clk4, Kinase-Glo ATP depletion luminescence; series mostly up to 66.7 µM; also: nearly all actives have a fitted effect of over 65% in size; also: potency is read from the fitted curve at half-maximal effect
Sequence of Dual specificity protein kinase CLK4 (Homo sapiens) (Q9HAZ1 whole entry, looked up): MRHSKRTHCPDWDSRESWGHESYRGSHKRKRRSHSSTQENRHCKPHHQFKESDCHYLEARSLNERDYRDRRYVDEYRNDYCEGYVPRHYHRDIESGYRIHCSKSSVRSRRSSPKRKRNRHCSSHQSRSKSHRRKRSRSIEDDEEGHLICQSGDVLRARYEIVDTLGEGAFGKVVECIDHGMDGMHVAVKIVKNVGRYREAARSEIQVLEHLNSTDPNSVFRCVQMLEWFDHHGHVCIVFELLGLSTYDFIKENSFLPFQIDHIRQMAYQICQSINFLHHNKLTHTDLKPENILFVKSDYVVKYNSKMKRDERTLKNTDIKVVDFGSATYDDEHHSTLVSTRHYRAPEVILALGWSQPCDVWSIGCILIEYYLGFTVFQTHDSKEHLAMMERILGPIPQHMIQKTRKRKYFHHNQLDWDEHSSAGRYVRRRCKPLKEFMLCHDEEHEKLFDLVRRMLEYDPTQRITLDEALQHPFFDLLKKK
Summary of the method: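 Recombinant human Clk4 (25 nM) phosphorylated RS repeat peptide (100 uM) with 1 uM ATP in Tris pH 7.5/MgCl2/EGTA/DTT/Triton buffer for 4.5 h at room temperature. Residual ATP was quantified by Kinase-Glo luciferase luminescence.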

[12] = Primary qHTS for small molecule stabilizers of the endoplasmic reticulum resident proteome: Secreted ER Calcium Modulated Protein (SERCaMP) assay (AID 1508630); conditions: SH-SY5Y GLuc-SERCaMP (Gaussia luciferase released on ER calcium loss) secretion, thapsigargin, luminescence; series mostly up to 38.4 µM; also: % is scaled to controls: 0 for no effect and ±100 for the full control effect
Summary of the method: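 GLuc-SERCaMP-expressing SH-SY5Y cells, pretreated 16 h with compound, are challenged with thapsigargin to empty ER calcium stores; after 4 h, coelenterazine is added directly to the medium and luminescence is imaged.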

[13] = target: 3',5'-cyclic-AMP phosphodiesterase 4B (Homo sapiens) (UniProt Q07343); assay: qHTS Assay for Inhibitors of PDE-IV (AID 607; active = well fitted activation curve with a large enough effect in the main read-out, with a control signal flat, not every such curve was filed as active; also: % of control where 0% means no effect); conditions: HEK293 ACTOne CNG channel cells, membrane potential fluorescence; series mostly up to 22.9 µM
Sequence of 3',5'-cyclic-AMP phosphodiesterase 4B (Homo sapiens) (Q07343 whole entry, looked up): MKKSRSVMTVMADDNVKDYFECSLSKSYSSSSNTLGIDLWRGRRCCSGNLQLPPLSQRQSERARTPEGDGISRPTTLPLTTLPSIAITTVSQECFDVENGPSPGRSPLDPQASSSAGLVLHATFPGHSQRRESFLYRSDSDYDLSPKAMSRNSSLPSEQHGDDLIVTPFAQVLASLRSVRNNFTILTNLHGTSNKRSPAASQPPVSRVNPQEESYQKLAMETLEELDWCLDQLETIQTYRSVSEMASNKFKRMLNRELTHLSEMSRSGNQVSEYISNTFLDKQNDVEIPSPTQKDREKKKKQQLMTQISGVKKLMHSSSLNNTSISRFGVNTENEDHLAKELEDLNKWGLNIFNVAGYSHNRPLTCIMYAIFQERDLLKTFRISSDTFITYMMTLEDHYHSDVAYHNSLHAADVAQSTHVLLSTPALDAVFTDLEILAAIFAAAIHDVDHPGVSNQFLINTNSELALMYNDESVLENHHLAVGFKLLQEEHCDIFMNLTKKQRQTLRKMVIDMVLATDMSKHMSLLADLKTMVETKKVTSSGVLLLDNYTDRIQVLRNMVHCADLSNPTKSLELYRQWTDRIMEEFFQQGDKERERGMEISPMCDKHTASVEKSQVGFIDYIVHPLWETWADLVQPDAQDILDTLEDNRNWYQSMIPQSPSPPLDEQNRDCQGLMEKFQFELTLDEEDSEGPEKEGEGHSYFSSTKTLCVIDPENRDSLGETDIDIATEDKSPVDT
Summary of the method: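 The readout is membrane depolarisation from a cAMP-sensing CNG channel, detected with a potential dye at ex 535/em 590. Cells were HEK293-derived (endogenous PDE-IV) at 1000 cells/well, titrated up to 22.9 uM final.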

[14] = target: Ubiquitin carboxyl-terminal hydrolase 1 (Homo sapiens) (UniProt O94782); assay: Inhibitors of USP1/UAF1: Pilot qHTS (AID 504865); conditions: purified USP1/UAF1, Ub-rhodamine cleavage fluorescence; series mostly up to 54.9 µM; also: nearly all actives have a fitted effect of over 35% in size; also: potency is read from the fitted curve at half-maximal effect
Sequence of Ubiquitin carboxyl-terminal hydrolase 1 (Homo sapiens) (O94782 whole entry, looked up): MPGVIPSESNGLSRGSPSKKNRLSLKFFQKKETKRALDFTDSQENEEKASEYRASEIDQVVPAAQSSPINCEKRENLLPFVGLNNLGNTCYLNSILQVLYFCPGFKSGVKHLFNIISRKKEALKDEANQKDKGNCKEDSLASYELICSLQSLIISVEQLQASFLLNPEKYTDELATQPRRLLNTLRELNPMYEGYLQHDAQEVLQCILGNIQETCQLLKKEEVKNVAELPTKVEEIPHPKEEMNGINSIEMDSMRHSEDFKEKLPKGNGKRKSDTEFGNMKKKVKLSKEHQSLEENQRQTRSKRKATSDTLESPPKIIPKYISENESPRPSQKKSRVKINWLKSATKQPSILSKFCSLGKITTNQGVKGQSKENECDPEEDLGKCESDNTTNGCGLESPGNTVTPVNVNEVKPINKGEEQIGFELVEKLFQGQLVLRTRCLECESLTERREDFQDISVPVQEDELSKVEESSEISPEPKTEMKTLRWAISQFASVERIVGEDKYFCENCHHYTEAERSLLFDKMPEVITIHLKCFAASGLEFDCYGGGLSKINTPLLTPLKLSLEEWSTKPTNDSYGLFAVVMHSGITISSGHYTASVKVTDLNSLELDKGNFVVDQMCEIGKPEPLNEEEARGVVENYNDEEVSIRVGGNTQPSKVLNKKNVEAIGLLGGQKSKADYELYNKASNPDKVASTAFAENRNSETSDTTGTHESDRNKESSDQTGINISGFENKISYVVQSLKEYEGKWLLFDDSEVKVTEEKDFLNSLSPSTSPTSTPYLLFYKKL
Summary of the method: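 USP1/UAF1 complex (1nM) preincubated with compound 15 min at room temperature, then Ub-Rho substrate (150nM final) added. Fluorescence read kinetically at 480/540 nm, 6 reads every 60 seconds. Buffer: 50mM HEPES pH 7.8, 0.5mM EDTA, 0.1 mg/ml BSA, 1mM TCEP, 0.01% Tween-20.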

[15] = target: Cytochrome P450 3A4 (Homo sapiens) (UniProt P08684); assay: qHTS Assay for Activators of Cytochrome P450 3A4 (AID 885); conditions: recombinant CYP3A4, Luciferin-PPXE luminescence, 60 min; series mostly up to 57.1 µM; also: nearly all actives have a fitted effect of over 65% in size
Summary of the method: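 Steps: enzyme/substrate mix dispensed; compound added, 10 min RT; NADPH regeneration solution added, 60 min RT; luciferin detection buffer stops reaction; 20 min later luminescence measured.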

[16] = target: Dual specificity protein kinase CLK4 (Homo sapiens) (UniProt Q9HAZ1); assay: qHTS Assay for Inhibitors of CDC-like Kinase 4 (ADP-FP Assay) (AID 1795); conditions: Transcreener ADP fluorescence polarization; series mostly up to 50 µM; also: nearly all actives have a fitted effect of over 60% in size; also: potency is read from the fitted curve at half-maximal effect
Summary of the method: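 Recombinant human Clk4 (6.25 nM) phosphorylated RS repeat peptide (100 uM) with 1 uM ATP in Tris pH 7.5/MgCl2/EGTA/DTT/Triton buffer for one hour. ADP was quantified by Transcreener competitive fluorescence polarization against an ADP calibration curve.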

[17] = qHTS Assay for Identification of Small Molecule Agonists for Hypoxia Response Element Signaling Pathway (AID 914; active = well fitted activation curve with a large enough effect in the signal ratio, with a control signal flat, not every such curve was filed as active; the % refers to the signal ratio; also: % of control where 0% means no effect); conditions: ME-180 (cervical carcinoma) HRE-bla reporter, beta-lactamase ratio, CoCl2, 17 h; activation: active compounds read high
Summary of the method: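 AC50 values come from titration-series %Activity, taken as the 460/530nm ratio of CCF4 fluorescence (excitation 405nm). CellSensor HRE-bla ME-180 cells were treated 17 hours at 37 C with compound plus an EC50 level of CoCl2.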

Clc1ccccc1-c1cc(NCc2ccccc2)ncn1
active: Potency [3] 3.98 µM | Potency [10] 7.94 µM | Potency [11] 25.1 µM
inactive: Potency [1] > 11.4 µM | activity change, negative = inhibition [2] 0.871% | activity change, negative = inhibition [4] 1.92% | activity, negative = inhibition [5] 4.36% | Potency [6] > 46 µM | Potency [7] > 46 µM | Potency [8] | Potency [9] | outcome [12]

CN(C)C(=O)c1ccc(-c2nc(-n3ccnc3)c3ccccc3n2)cc1
inactive: activity change, negative = inhibition [4] 2.92% | activity, negative = inhibition [5] 6.8% | Potency [6] > 46 µM | Potency [7] > 46 µM | Potency [8] | Potency [13] | Potency [11] | Potency [14] | outcome [12]
active: Potency [3] 20 µM

COc1ccccc1CNc1ncncc1-c1cccc(NS(C)(=O)=O)c1
active: Potency [9] 0.251 µM
inactive: activity change, negative = inhibition [2] -18.5% | activity change, negative = inhibition [4] 22.3% | activity, negative = inhibition [5] -7.42% | Potency [6] > 46 µM | Potency [7] > 46 µM | Potency [8] | Potency [13] | Potency [15] | Potency [11] | Potency [16] | Potency [14] | outcome [12]

CN(Cc1ccco1)c1cc(-c2ccccc2C(F)(F)F)ncn1
inactive: Potency [1] > 11.4 µM | activity change, negative = inhibition [2] 9.11% | activity change, negative = inhibition [4] -16.3% | activity, negative = inhibition [5] 3.49% | Potency [6] > 46 µM | Potency [7] > 46 µM | Potency [8] | Potency [13] | Potency [11] | Potency [16] | Potency [14] | outcome [12]

Cc1cnc(CNc2nc(-c3cccc(NS(C)(=O)=O)c3)nc3ccccc23)cn1
inactive: Potency [1] > 11.4 µM | activity change, negative = inhibition [2] -28.3% | activity change, negative = inhibition [4] 19.4% | activity, negative = inhibition [5] -4.54% | Potency [6] > 46 µM | Potency [7] > 46 µM | Potency [8] | Potency [13] | Potency [11] | Potency [16] | Potency [14] | outcome [12]

COc1cccc(-c2nccc(NCc3ccc(OC)cc3OC)n2)c1
inactive: activity change, negative = inhibition [2] -28.1% | activity change, negative = inhibition [4] -2.27% | activity, negative = inhibition [5] -11.4% | Potency [6] > 46 µM | Potency [7] > 46 µM | Potency [8] | Potency [15] | Potency [16] | Potency [14] | outcome [12]
active: Potency [3] 1 µM | Potency [9] 3.16 µM | Potency [10] 2.51 µM | Potency [11] 31.6 µM

Cc1cnc(CNc2nc(-c3ccoc3)nc3ccccc23)cn1
inactive: Potency [1] > 11.4 µM | activity change, negative = inhibition [2] -13.5% | activity, negative = inhibition [5] 9.84% | Potency [6] > 46 µM | Potency [7] > 46 µM | Potency [8] | Potency [13] | Potency [15] | activation [17] -5.75% | Potency [11] | Potency [14] | outcome [12]
active: Potency [3] 2 µM

Cc1cnc(CNc2cc(-c3ccccc3CN(C)C)ncn2)cn1
inactive: Potency [1] > 11.4 µM | activity change, negative = inhibition [2] 17.7% | activity change, negative = inhibition [4] -9.03% | activity, negative = inhibition [5] 7.96% | Potency [6] > 46 µM | Potency [7] > 46 µM | Potency [8] | Potency [13] | Potency [11] | Potency [16] | Potency [14] | outcome [12]

COCCn1c(=O)c(-c2cccc(C#N)c2)nc2cnc(Oc3ccc(OC)cc3)nc21
active: Potency [3] 12.6 µM | Potency [9] 2.51 µM
inactive: Potency [1] > 11.4 µM | activity change, negative = inhibition [2] -21.9% | activity change, negative = inhibition [4] 7% | activity, negative = inhibition [5] -15% | Potency [6] > 9.22 µM | Potency [7] > 46 µM | Potency [8] | Potency [13] | Potency [15] | Potency [11] | Potency [14] | outcome [12]

Cc1noc(C)c1-c1nc(Nc2ccccc2)c2ccccc2n1
active: Potency [3] 0.251 µM | Potency [9] 6.31 µM
inactive: activity change, negative = inhibition [2] -13.6% | activity change, negative = inhibition [4] -11.8% | activity, negative = inhibition [5] -8.68% | Potency [6] > 46 µM | Potency [7] > 46 µM | Potency [8] | Potency [15] | Potency [11] | Potency [16] | Potency [14] | outcome [12]

CN(C)C(=O)c1ccc(-c2ccc3ncnc(NCc4ccccc4)c3c2)cc1
active: Potency [3] 15.8 µM
inactive: Potency [1] > 11.4 µM | activity change, negative = inhibition [4] 13% | activity, negative = inhibition [5] 7.31% | Potency [6] > 46 µM | Potency [7] > 46 µM | Potency [8] | Potency [15] | Potency [11] | Potency [16] | Potency [14] | outcome [12]

Clc1ccccc1-c1nc(NCc2cccs2)c2ccccc2n1
inactive: activity change, negative = inhibition [4] -8.75% | activity, negative = inhibition [5] 0.228% | Potency [6] > 46 µM | Potency [7] > 46 µM | Potency [8] | outcome [12]
active: Potency [3] 1 µM | Potency [9] 6.31 µM | Potency [10] 7.94 µM | Potency [11] 7.94 µM | Potency [16] 12.6 µM | Potency [14] 14.1 µM

O=c1c(-c2ccc(F)cc2)nc2cncnc2n1Cc1ccccc1
inactive: Potency [1] > 11.4 µM | activity change, negative = inhibition [2] -5.88% | activity change, negative = inhibition [4] -16.1% | activity, negative = inhibition [5] 9.13% | Potency [6] > 9.22 µM | Potency [7] > 46 µM | Potency [8] | Potency [11] | Potency [16] | Potency [14] | outcome [12]

O=c1c(-c2cccc(Cl)c2)nc2cncnc2n1-c1ccccc1
inactive: activity change, negative = inhibition [2] -18.9% | activity change, negative = inhibition [4] 9.76% | activity, negative = inhibition [5] 0.546% | Potency [6] > 9.22 µM | Potency [7] > 46 µM | Potency [8] | Potency [15] | Potency [11] | Potency [16] | Potency [14] | outcome [12]
active: Potency [3] 2 µM
